PI5P4K alpha inh – blocks human PI5P4K alpha kinase activity. P48426. PI5P4Kalpha enzyme, ADP-Glo luminescence, 60 min; active compounds read low. max response, %. actives 1.2% (n = 330,000). AID 652105; active means max response of -50% or lower; inconclusive means between -30% and -50%; inactive means -30% or higher; further: value at the top dose of about 77 µM; on the % scale 0 is the no-effect control and ±100 the full control effect
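Controls without substrate or without enzyme flank wells where PI5P4Kalpha converts substrate using 5 microM ATP (final). Incubation lasts 60 minutes at room temperature; ADP formed is read by ADP-Glo luminescence.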
L3MBTL1 block – inhibitors of human L3MBTL1 | Potency, µM (top dose mostly 57.1 µM), without a hit: at the top dose activity, negative = inhibition, hits mostly inhibitors | actives 0.66% (n = 230,000) | Q9Y468 | AID 485360 | AlphaScreen L3MBTL1–H3K9me1 peptide binding; further: potency means the concentration at half of the fitted maximal effect; on the % scale 0 is the no-effect control and ±100 the full control effect; nearly all actives have a fitted effect of over 60% in size
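Read-out is AlphaScreen signal from streptavidin donor and nickel chelate acceptor beads (10 ug/mL final each) bridging L3MBTL1 (50 nM) and biotinylated K9-monomethylated H3(1-15) peptide (75 nM), after 30 min compound exposure at room temperature.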
JMJD2A Tudor inh – inhibitors of human JMJD2A Tudor domain; O75164; AlphaScreen JMJD2A-Tudor / H3K4me3 peptide binding; Potency, µM (titrated, usually from 114 µM), for inactives: at the top dose activity change, negative = inhibition, hits mostly inhibitors; actives 4.4% (n = 390,000); AID 504339; further: potency means the concentration at half of the fitted maximal effect; on the % scale 0 is the no-effect control and ±100 the full control effect; nearly all actives have a fitted effect of over 50% in size
BAZ2B block – BAZ2B (human) inhibition; AlphaScreen BAZ2B-H3K14Ac peptide displacement; Potency, µM (series often up to 114 µM), inactives show top-dose activity change, negative = inhibition, hits mostly inhibitors; actives 4.4% (n = 360,000); AID 504333; further: potency means the concentration at half of the fitted maximal effect; on the % scale 0 is the no-effect control and ±100 the full control effect; nearly all actives have a fitted effect of over 60% in size
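AlphaScreen displacement of biotin-H3(5-23)K14Ac peptide (50 nM final) from BAZ2B (50 nM final) in PBS pH 7.4, 0.01% Tween-20; complex preformed 30 min RT, then compounds (top 110 uM) 30 min RT, beads 20 min dark.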
JMJD2E inh – JMJD2E (human) inhibition; actives 1.6% (n = 230,000); B2RXH2; Potency, µM (highest dose often 57.1 µM), inactives show top-dose activity change, negative = inhibition, usual class: inhibitors; JMJD2E catalytic domain, FDH-coupled NADH fluorescence (FDH is formaldehyde dehydrogenase); active means well fitted inhibition curve with a large enough effect, not every such curve was filed as active; inconclusive means small, poorly fitted or top-dose-only effect, or another doubt; inactive means no such curve, though single readings can be large or run the other way;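 further: potency means the concentration at half of the fitted maximal effect; 0% = wells with enzyme and -100% = buffer wells without enzyme; nearly all actives have a fitted effect of over 50% in size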
Target sequence (B2RXH2 1-337 limits assumed): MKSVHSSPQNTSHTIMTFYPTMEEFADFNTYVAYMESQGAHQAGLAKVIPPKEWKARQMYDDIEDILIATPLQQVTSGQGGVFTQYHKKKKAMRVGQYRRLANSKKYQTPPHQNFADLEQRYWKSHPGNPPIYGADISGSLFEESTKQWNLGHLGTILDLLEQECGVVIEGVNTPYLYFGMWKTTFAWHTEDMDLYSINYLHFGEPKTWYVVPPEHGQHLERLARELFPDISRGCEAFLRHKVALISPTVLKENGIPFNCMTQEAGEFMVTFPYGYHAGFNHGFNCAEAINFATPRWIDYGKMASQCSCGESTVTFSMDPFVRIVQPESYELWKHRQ
HP1b binding inh – HP1-beta chromodomain-methylated histone interaction inhibition; P83916; AlphaScreen HP1-beta / biotin-H3K9me3 peptide binding; Potency, µM (top dose mostly 114 µM), for the others: at the highest dose activity change, negative = inhibition, hits mostly inhibitors; actives 0.56% (n = 390,000); AID 540317; further: potency means the concentration at half of the fitted maximal effect; nearly all actives have a fitted effect of over 70% in size
Target sequence (P83916 whole entry, looked up): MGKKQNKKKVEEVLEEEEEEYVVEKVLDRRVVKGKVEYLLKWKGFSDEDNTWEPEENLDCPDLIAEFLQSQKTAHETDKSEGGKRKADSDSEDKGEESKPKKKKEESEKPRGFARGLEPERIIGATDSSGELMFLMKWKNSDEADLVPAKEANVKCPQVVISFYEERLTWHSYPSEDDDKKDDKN
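AlphaScreen: HP1-beta (50 nM) preformed 30 min with biotin-H3(1-18)K9me3 peptide (50 nM) in PBS pH 7.4, 0.01% Tween-20. Compound added for 30 min at RT, then streptavidin donor/nickel chelate acceptor beads (10 ug/mL) for 30 min.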
* hit, by the source's call; ? = inconclusive; · = not tested or not shown; [ ] = dose if it differs, or a comment. Compounds with a hit are over-represented: about 5.7% of the library has one in this group of screens. Unless noted, the call rests on the fitted dose curve; in most records, active means well fitted inhibition curve with a large enough effect; inconclusive means small, poorly fitted or top-dose-only effect; inactive means no such curve, though single readings can be large or run the other way.

SMILES	PI5P4K alpha inh	L3MBTL1 block	JMJD2A Tudor inh	BAZ2B block	JMJD2E inh	HP1b binding inh
COc1ccc(NC(=O)C2CCN(C(=O)NC3CCCCC3)CC2)c(OC)c1	-7	2%	79µM*	·	1%	-21%
CC(c1n[nH]c(=S)n1-c1ccc(Cl)cc1)N(C)C (configuration not stated)	-7	-5%	7.9µM*	-11%	?	-19%
Cc1nccn1CCC(=O)Nc1ccc(Cl)cc1	3	·	-23%	-25%	4%	29%
O=C(NCCCn1ccnc1)C(=O)NC1CCCCC1	9	-7%	-19%	-17%	-4%	36%
Oc1ccc(N=C/C=C/c2ccc(Br)cc2)cc1-c1nc2ccccc2s1	·	?	·	?	14µM*	·
COc1ccc(CCNC(=O)CSc2nnc(-c3ccccc3)c3ccccc23)cc1OC	11	-4%	-13%	-6%	0%	16%
C=CCc1ccc(OCCCCNC2CCCC2)c(OC)c1	2	-1%	?	56µM*	?	?
COC(=O)CC1C(C)(C)C(O)C2CC3=C4C=C(OC)OC(c5ccoc5)[C@]4(C)CCC3[C@@]1(C)C2=O (some centres not stated)	·	·	·	·	-3%	·
Oc1c(Br)cc(C=Nc2ccc3nc(-c4ccccc4)[nH]c3c2)c(O)c1Br	-71*	·	?	40µM*	4%	-16%
Cc1ccccc1OCC(=O)NCC(=O)OCC(=O)c1ccc2c(c1)CCCC2	·	·	-13%[57.1 µM]	·	·	10%[57 µM]
S=c1[nH]c2cnc(Cl)nc2[nH]1	?	·	40µM*	·	·	2%
CCc1ccccc1OCCCCN1CCCCC1	9	-2%	1.8µM*	?	·	?
O=C(Nc1ncc([N+](=O)[O-])s1)c1cccc([N+](=O)[O-])c1	-6	·	-29%	-25%	6%	9%
C=CCn1c(C(CC)CC(C)(C)O)n[nH]c1=S (configuration not stated)	7	-2%	-16%	-39%	-6%	·
Cc1ccccc1NC(=O)c1sc2nc(-c3cc4ccccc4oc3=O)[nH]c(=O)c2c1C	·	·	0%	-2%	·	47%
Cn1c(CNC(=O)c2ccccc2F)nnc1SCC(=O)c1ccccc1	3	·	-4%	2%	·	9%
O=C(NNC1=NCCC1)c1cccc(Br)c1	0	2%	-22%	-15%	-10%	3%
CCOc1ccc(CNC(=O)c2cc3c(s2)-c2ccccc2OC3)cc1	·	·	-15%	3%	·	41%
CCn1c(-c2cc(C3CC3)nc3ccccc23)n[nH]c1=S	-23	7%	50µM*	-32%	-20%	21%
CCn1cnc2c(Nc3ccc(CC(=O)N=C(N)N)cc3)nc(C#N)nc21	·	·	-21%	·	·	·
COc1cccc([C@@H]2Oc3ccc(OC)cc3C[C@H]2OC(=O)NCc2ccco2)c1	·	·	·	·	0%	·
Cc1ccc(NC(=O)CSc2nnc(C(F)(F)F)n2C)cc1[N+](=O)[O-]	-4	4%	8%	-1%	7%	51%
CCc1ccc(/C=C/C(=O)C2C(=O)c3ccccc3C2=O)cc1	·	-7%	-21%	-4%	?	22%
Cc1cccc(C)c1NC(=O)C(c1ccccc1F)n1c(=O)c(-c2ccco2)nc2ccccc21 (configuration not stated)	-67*	·	·	·	·	·
CCOc1ccc(NC(=O)CSc2nc(N)c(-c3ccccc3)c(=O)[nH]2)cc1	-11	-4%	-21%	-16%	?	-11%
SMILES	PI5P4K alpha inh	L3MBTL1 block	JMJD2A Tudor inh	BAZ2B block	JMJD2E inh	HP1b binding inh
O=C(CSc1nnc(COc2ccccc2)n1Cc1ccco1)c1ccc(F)cc1	-3	-19%	79µM*	?	-2%	18%
COc1cc(CNCc2ccc(C)cc2)cc(OC)c1OC	-1	-7%	20µM*	71µM*	·	?
O=[N+]([O-])c1cccc(-c2nc3ccc([N+](=O)[O-])cc3[nH]2)c1	?	?	20µM*	7%	2%	-2%
O=C(NCCCn1ccnc1)C(=O)NCC1OCCN1S(=O)(=O)c1ccccc1 (configuration not stated)	-3	·	?	22µM*	12%	33%
O=C(NCC1CCCO1)C(=O)N/N=C/c1ccc(OCc2ccccc2Cl)cc1 (configuration not stated)	2	·	45µM*	·	·	3%
COC(=O)[C@H]1O[C@@H](c2cc(OC)c(C)c(OC)c2O)[C@H](C)[C@@H](O)[C@H]1C	·	·	·	·	-6%	·
COc1cccc(-c2cnc3c(NC=O)cc(-c4cccc(NC(C)=O)c4)cn23)c1	-77*	·	·	·	·	·
NC1=NC(=O)/C(=C/c2cccc(F)c2)S1	-4	·	-10%	2%	·	14%
Cc1c(NC(=O)C(=O)/C=C(\O)c2ccc(Cl)cc2)c(=O)n(-c2ccccc2)n1C	-2	2%	13µM*	?	-12%	-1%
CC(Sc1nnc(-c2ccncc2)n1C)C(=O)NCC1CCCO1 (configuration not stated)	-3	-4%	-16%	-3%	·	43%
COc1ccc(NC(=O)Cc2csc(NC(=O)Nc3ccccc3OC)n2)cc1	-6	·	·	·	·	·
Cc1ccc(N=Nc2cc(C)ccc2O)c(C)c1	36	·	45µM*	5.6µM*	·	?
Cc1cc(C)cc(NC(=O)Nc2ccc(-n3ccc(C(F)(F)F)n3)cc2)c1	16	8%	-5%	-3%	-20%	17%
CN1CCc2cc(Cl)c(O)cc2[C@@H](c2ccccc2)C1	0	·	-18%	-8%	6%	4%
CCOc1cc2c(cc1OCC)CN(CC(=O)Nc1ccccc1C(=O)NC1CC1)CC2	2	5%	-17%	4%	·	36%
Cc1ccn2c(NC3CCCC3)c(-c3ccccn3)nc2c1	-14	·	50µM*	50µM*	1%	-20%
CC(C)(C)OC(=O)N1CCC(c2c(C(=O)NCc3ccco3)cnn2-c2ccc(F)cc2F)CC1	·	·	-16%	5%[57.1 µM]	·	24%
Fc1ccc(Br)cc1C1C=C(c2ccc(Br)s2)Nc2ncnn21 (configuration not stated)	-16	-5%	?	?	28µM*	19%

Source: PubChem BioAssay
